# From PubChem BioAssay
# Active and inactive are the calls of the source. No rule for the calls is given here.
# Biological target: Pantothenate synthetase (Mycobacterium tuberculosis (strain ATCC 25618 / H37Rv)) (UniProt P9WIL5)
# Assay: Recombinant Mtb pantothenate synthetase (PanC) inhibitors, coupled enzyme, confirmatory (AID 375);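 also: 0% = full reaction with vehicle and 100% = no enzyme background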
# Conditions: coupled enzyme assay; at 10 µM, active compounds read high
# Sequence of Pantothenate synthetase (Mycobacterium tuberculosis (strain ATCC 25618 / H37Rv)) (P9WIL5 whole entry, looked up): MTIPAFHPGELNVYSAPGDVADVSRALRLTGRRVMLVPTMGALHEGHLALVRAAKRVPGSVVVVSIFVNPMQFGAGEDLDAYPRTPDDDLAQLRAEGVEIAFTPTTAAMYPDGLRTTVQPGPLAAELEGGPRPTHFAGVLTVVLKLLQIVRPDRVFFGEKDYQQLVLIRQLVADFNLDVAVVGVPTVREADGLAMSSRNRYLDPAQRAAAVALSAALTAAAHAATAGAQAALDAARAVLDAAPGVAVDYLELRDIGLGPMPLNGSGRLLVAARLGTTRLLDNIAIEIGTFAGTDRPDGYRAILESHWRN
row,SMILES,inhibition
1,COCCN1C(=O)C(=O)/C(=C(/O)c2cccc(S(=O)(=O)N(C)C)c2)C12C(=O)N(C)c1ccccc12 (configuration not stated),8% (inactive)
2,O=C(O)CCc1ccc(-c2ccccc2)n1CC(=O)O,0% (inactive)
3,COc1cc(C)c(Br)cc1S(=O)(=O)N1CCOCC1,2% (inactive)
4,CCOC(=O)C1CCCN(C(=O)c2sc3nc(-c4ccccc4)cn3c2C)C1 (configuration not stated),0% (inactive)
5,O=C(Nc1cccc2ccccc12)N1CCOCC1,0% (inactive)
6,CCOC(=O)CSc1nc2cccnc2n1-c1ccc(F)cc1,2% (inactive)
7,O=C(CSc1nc(O)cc(=O)n1-c1ccccc1)N1CCCCC1,0% (inactive)
8,CCOC(=O)N1CCC(n2c(=S)[nH]c3cc(OC)c(OC)cc3c2=O)CC1,2% (inactive)
9,CC1=C(C(N)=O)C(c2cccnc2)n2nc(SCc3ccccc3Cl)nc2N1 (configuration not stated),0% (inactive)
10,CCOC(=O)c1sc(NC(=O)CSc2nc3c(cc2C#N)CCC3)c(C#N)c1C,10% (inactive)
11,COc1ccccc1CC(=O)NCC1CCCO1 (configuration not stated),0% (inactive)
12,COCCn1nnnc1CN(CCCN1CCOCC1)Cc1cc2c(C)ccc(C)c2[nH]c1=O,0% (inactive)
13,O=C(Nc1ccccc1Cl)c1c(F)c(F)c(F)c(F)c1F,6% (inactive)
14,Cc1noc(NS(=O)(=O)c2ccc(N)cc2)c1C,0% (inactive)
15,CC(CCc1ccccc1)NC(=O)CSc1nc(N)cc(N)n1 (configuration not stated),0% (inactive)
16,C=CCOc1nc2c(c(=O)n(C)c(=O)n2C)n1Cc1c(Cl)cccc1Cl,1% (inactive)
17,Cc1nnc(SC(=O)N2c3ccccc3Sc3ccccc32)s1,6% (inactive)
